Results filed as inconclusive are left out. The source holds several records for some structures; these can differ, active in one and inactive in another. The source made the active and inactive calls. The calls were made as follows: active = hit-call score of the fitted dose curve at least 0.9, where 1 is the maximum; inconclusive = response in the unintended direction; inactive = score below 0.9. Peptide text beside a SMILES is read from it.
molecular target: Peroxisome proliferator-activated receptor gamma (Homo sapiens) (UniProt P37231); test: NVS_NR_hPPARg: NovaScreen (NVS) Nuclear Receptor Binding Assay for human Peroxisome Proliferator-activated Receptor gamma (PPARg) (AID 2283370)
Description: NVS_NR_hPPARg is a biochemical, single-readout assay that uses extracted gene-proteins in a cell-free assay. Measurements were taken 2 hours after chemical dosing in a 384-well plate.NVS_NR_hPPARg is one of one assay component(s) measured or calculated from the NVS_NR_hPPARg assay. It is designed to make measurements of fluorescent polarization, a form of binding reporter, as detected with fluorescence polarization signals by Fluorescence Polarization technology.Data from the assay component NVS_NR_hPPARg was analyzed into 1 assay endpoint. This assay endpoint, NVS_NR_hPPARg, was analyzed in the positive analysis fitting direction relative to DMSO as the negative control and baseline of activity. Using a type of binding reporter, loss-of-signal activity can be used to understand changes in the binding as they relate to the gene PPARG. Furthermore, this assay endpoint can be referred to as a primary readout, because the performed assay has only produced 1 assay endpoint. To generalize the intended target to other relatable targets, this assay endpoint is annotated to the nuclear receptor intended target family, where the subfamily is non-steroidal.
Binding assays used specific radioligands (tritiated, iodinated) with non-radioactive competitive displacement ligands in agonist or antagonist protocols (as indicated) and various reference compounds and inhibitors to titrate specific binding to receptors and transporters. Most enzyme assays (CYPs, kinases, phosphatases, proteases, HDACs) used recombinant protein and specific substrates (fluorescence mostly, some colorimetric and radioactive) and inhibitors, followed by a biochemical separation of substrate and product. All assays for the biochemical HTS were initially run in duplicate at a single concentration (10 uM for CYP450 assays and 25 uM for all others). […] Each assay was run with positive and negative controls, and concurrent controls on every plate. The follow-up (secondary) screen tested active chemical-pairs in concentration series, as well as a few additional assays not tested in the primary screen, some selected negative inactives, and several cases re-run in the concentration series for confirmatory purposes.

Chain of Peroxisome proliferator-activated receptor gamma (Homo sapiens) (P37231 whole entry, looked up): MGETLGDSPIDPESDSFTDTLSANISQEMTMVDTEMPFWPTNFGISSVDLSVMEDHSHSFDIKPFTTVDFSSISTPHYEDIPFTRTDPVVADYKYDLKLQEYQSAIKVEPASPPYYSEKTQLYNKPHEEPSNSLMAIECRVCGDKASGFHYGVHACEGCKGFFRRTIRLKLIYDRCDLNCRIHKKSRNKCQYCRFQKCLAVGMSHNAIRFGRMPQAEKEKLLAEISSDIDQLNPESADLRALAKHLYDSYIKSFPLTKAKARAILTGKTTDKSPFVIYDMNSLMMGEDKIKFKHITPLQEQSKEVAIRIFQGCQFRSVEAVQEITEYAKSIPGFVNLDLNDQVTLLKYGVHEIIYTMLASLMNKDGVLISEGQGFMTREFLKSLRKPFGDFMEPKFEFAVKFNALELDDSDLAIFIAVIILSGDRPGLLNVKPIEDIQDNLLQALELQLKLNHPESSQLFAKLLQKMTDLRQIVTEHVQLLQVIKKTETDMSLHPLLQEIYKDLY

Structure (SMILES) | outcome | AC50
CCCCCCCCCCCCc1ccc(O)cc1 | inactive | 
C[Si]1(C)O[Si](C)(C)O[Si](C)(C)O[Si](C)(C)O[Si](C)(C)O1 | inactive | 
O=c1c(O)c(-c2ccc(O)cc2O)oc2cc(O)cc(O)c12 | inactive | 
Cc1ccc([N+](=O)[O-])cc1N | inactive | 
CCCCCC[C@@H](O)C/C=C\CCCCCCCC(=O)OCC(O)CO (some centres not stated) | inactive | 
c1ccc(Nc2cccc3ccccc23)cc1 | inactive | 
O=C(OCc1ccccc1)c1ccc(O)cc1 | inactive | 10.4 µM (active)
CC1=NN(c2ccc(S(=O)(=O)O)cc2)C(=O)C1N=Nc1ccccc1 (configuration not stated) | inactive | 
CCN1CN(CC)CN(CC)C1 | inactive | 
CCCCCCCCCCCC(=O)N(C)CC(=O)O | inactive | 
O=S(=O)(O)c1ccc(N=Nc2c(O)ccc3ccccc23)cc1 |  | 20.7 µM (active)
CCOC(=O)c1ccc(C)cc1 | inactive | 
O=C(O)/C=C/c1ccccc1 | inactive | 
Oc1ccc(-c2ccccc2)c(Cl)c1 | inactive | 
Nc1ccc(C(=O)O)cc1 | inactive | 
CCc1cccc(C)c1N | inactive | 

Structure (SMILES) | outcome | AC50
CC(C)COC(=O)CC(C(=O)OCC(C)C)S(=O)(=O)O (configuration not stated) | inactive | 
CC(C)(C)NC(=O)[C@H]1CC[C@H]2[C@@H]3CC[C@H]4NC(=O)C=C[C@]4(C)[C@H]3CC[C@]12C | inactive | 
CCCCC/C=C\C/C=C\CCCCCCCC(=O)O |  | 6.85 µM (active)
C=CCOC(=O)c1ccc(C(=O)OCC=C)c(C(=O)OCC=C)c1 | inactive | 
COC(=O)[C@H](Cc1ccccc1)NC(=O)[C@@H](N)CC(=O)O (H-Asp-Phe-OMe) | inactive | 
CCCCCCCOC(=O)c1ccc(O)cc1 |  | 12.3 µM (active)
Oc1ccccc1Cc1ccccc1O | inactive | 
CCCCCCC=O | inactive | 
CC(C)c1cc(C(C)C)cc(C(C)C)c1 | inactive | 
CCCCCCOC(=O)CCCCC(=O)OCCCCCC | inactive | 
CC(C)c1ccc(O)c(C(C)C)c1 | inactive | 
C/C=C/C=C/CCCCCCCO | inactive | 
C=C1C[C@H]2[C@@H]3C=C(C)C4=CC(=O)CC[C@]4(C)[C@H]3CC[C@]2(C)[C@@]1(OC(C)=O)C(C)=O | inactive | 
CC(C)(C)N | inactive | 
CC12CCC(CC1)C(C)(C)O2 |  | 19.1 µM (active)

Source: PubChem BioAssay (EPA / NIEHS)
